Some test systems named below: MTOR; MUSK; MYLK2; MYLK4; MYLK; MYO3A; MYO3B; NDR2; NEK10.
Holding throughout (details): concentration: 1 μM, replicates: in singlicate; n = 1
Another assay concerns T1, NDR1.
T1 construct: gene STK38

The structures appear in SMILES notation.
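Also: KINOMEscan kinase panel screen.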

On to `CCCCc1nn2ncccc2c1-c1ccnc(Nc2ccc(N3CCN(C)CC3)cc2)n1` [GW684941], for which the “%Inh” value with MTOR is recorded as 16%; with MUSK, 98.2%; in the assay on MYLK2 it was 41%; in the assay with MYLK4, 26%; with MYLK, 4%; in the assay with MYO3A it was 0%. In addition, the “%Inh” value in the assay with MYO3B was determined as 0%; with NDR1, 18%; in the assay on NDR2, 0%; in the assay with NEK10, 65%.
For the compound `COc1cccc(-c2ccc3c(NC(=O)C4CC4)n[nH]c3n2)c1` [SB-710903], the “%Inh” value stood at 20% with MTOR; 0% with MUSK; 78% with MYLK2; 6% in the assay with MYLK4; 11% in the assay on MYLK; 45% in the assay on MYO3A. The “%Inh” value with MYO3B is listed as 0%; with NDR1, 10%; in the assay on NDR2 it was 16%; in the assay with NEK10 it was 20%.
For the compound `C[C@@H](Oc1cc(-n2cnc3cc(-c4ccnc(NCCS(C)(=O)=O)c4)ccc32)sc1C(N)=O)c1ccccc1Cl` [GSK907232], the “%Inh” value in the assay on MTOR is given as 2%; in the assay on MUSK it was 30%; with MYLK2 it was 53%; in the assay on MYLK4, 2%; in the assay with MYLK, 10%; in the assay with MYO3A it was 13%. Besides, the “%Inh” value with MYO3B, in the assay on NDR1, in the assay with NDR2 and in the assay on NEK10 was 0% in each case.
Turning to `Cl.Cl.NCC(NCc1ccc(-c2ccnc3[nH]ccc23)s1)c1ccccc1` (stereo not shown) [GSK1321565], the “%Inh” value in the assay on MTOR was found to be 43%; in the assay on MUSK, 13%; in the assay on MYLK2 it was 5%; in the assay with MYLK4, 99.8%; in the assay on MYLK, 59%; in the assay on MYO3A, 34%. In addition, the “%Inh” value with MYO3B came out at 0%; in the assay on NDR1, 53%; with NDR2 it was 31%; in the assay with NEK10, 27%.
Consider `CSc1cccc2c(-c3ccncn3)c(-c3ccc(F)cc3)nn12` [GW514786], for which the “%Inh” value came out at 24% in the assay on MTOR; 7% in the assay with MUSK; 0% with MYLK2; 0% in the assay on MYLK4; 23% in the assay on MYLK; 13% in the assay on MYO3A. Moreover, the “%Inh” value in the assay with MYO3B was determined as 0%; in the assay with NDR1, 13%; in the assay on NDR2, 12%; in the assay on NEK10, 2%.
With `CCc1ccc(-c2ccc3c(c2)-c2c(cnn2C)S(=O)(=O)N3C)cc1`, the “%Inh” value with MTOR was 0%; in the assay on MUSK, 14%; in the assay on MYLK2, 0%; in the assay on MYLK4, 1%; with MYLK it was 0%; in the assay with MYO3A it was 16%. Further, the “%Inh” value in the assay with MYO3B turned out to be 25%; with NDR1, 0%; with NDR2, 0%; in the assay on NEK10 it was 9%.
Regarding `CCS(=O)(=O)c1ccc(OC)c(Nc2nccc(-c3c(-c4cccc(NC(=O)c5c(F)cccc5F)c4)nn4ncccc34)n2)c1` [GSK326180], the “%Inh” value in the assay on MTOR was 15%; in the assay with MUSK, 11%; in the assay on MYLK2, 9%; with MYLK4 it was 2%; in the assay with MYLK, 17%; with MYO3A, 30%. The “%Inh” value is reported as 6% with MYO3B, 0% in the assay with NDR1, 0% in the assay with NDR2 and 21% with NEK10.
For the compound `CCn1c(-c2nonc2N)nc2c(C#CC(C)(C)O)nc(OC[C@H](N)c3ccccc3)cc21` [GSK943949], the “%Inh” value in the assay on MTOR worked out at 20%; with MUSK, 0%; in the assay with MYLK2, 0%; with MYLK4, 0%; in the assay with MYLK, 12%; in the assay on MYO3A, 0%. The “%Inh” value is 0% with MYO3B, 34% with NDR1, 2% with NDR2 and 34% in the assay on NEK10.
With `COc1cccc(NC(=O)NC2CCN(c3ccnc(Nc4cc(OC)c(OC)c(OC)c4)n3)C2)c1` (stereo not shown) [GSK1379763], the “%Inh” value in the assay on MTOR is 7%; with MUSK it was 5%; with MYLK2 it was 0%; in the assay on MYLK4, 0%; in the assay on MYLK, 17%; in the assay with MYO3A it was 12%. The “%Inh” value with MYO3B came to 0%; in the assay with NDR1 it was 0%; in the assay on NDR2, 0%; with NEK10, 15%.
For `Cl.c1ccc(-c2ccc3c(Nc4ccc5[nH]ccc5c4)ccnc3c2)nc1` [GW440138], the “%Inh” value with MTOR came to 4%; in the assay on MUSK it was 0%; in the assay with MYLK2 it was 0%; with MYLK4, 0%; with MYLK, 13%; in the assay with MYO3A, 23%. Moreover, the “%Inh” value is listed as 0% in the assay on MYO3B, 0% in the assay with NDR1, 27% with NDR2 and 1% with NEK10.
Consider `O=c1[nH]cc(-c2ccc(N3CCOCC3)cc2)c2sc(-c3cn[nH]c3)cc12` [GSK2276055], for which the “%Inh” value in the assay with MTOR was determined as 8%; in the assay on MUSK, 0%; in the assay with MYLK2, 3%; in the assay on MYLK4, 48%; in the assay with MYLK it was 18%; with MYO3A, 53%. Also, the “%Inh” value came to 0% with MYO3B, 30% in the assay on NDR1, 29% in the assay on NDR2 and 0% in the assay with NEK10.
As to `COc1cc(Nc2nccc(N3CCC(NC(=O)c4cc5ccccc5s4)C3)n2)cc(OC)c1OC` (stereo not shown) [GSK1379760], the “%Inh” value in the assay with MTOR came out at 34%; with MUSK it was 1%; in the assay on MYLK2, 13%; with MYLK4, 3%; with MYLK, 0%; in the assay on MYO3A, 17%. Also, the “%Inh” value was found to be 0% in the assay on MYO3B, 12% with NDR1, 0% with NDR2 and 18% in the assay on NEK10.
Consider `O=C(Nc1n[nH]c2cc(-c3ccoc3)ccc12)C1CC1` [SB-738481], for which the “%Inh” value with MTOR is recorded as 0%; with MUSK it was 0%; with MYLK2 it was 89%; in the assay on MYLK4 it was 19%; in the assay with MYLK, 29%; in the assay with MYO3A, 0%. Also, the “%Inh” value is recorded as 0% with MYO3B, 6% in the assay with NDR1, 0% in the assay on NDR2 and 0% with NEK10.
As for `Cl.Cl.NCC(C(=O)Nc1cc(Br)c(-c2ccnc3[nH]ccc23)s1)c1ccccc1` (stereo not shown) [GSK1269851], the “%Inh” value in the assay on MTOR is given as 26%; in the assay with MUSK it was 1%; in the assay with MYLK2 it was 56%; with MYLK4 it was 99.8%; in the assay with MYLK, 37%; in the assay on MYO3A, 0%. Also, the “%Inh” value with MYO3B amounted to 0%; in the assay on NDR1 it was 70%; with NDR2, 13%; in the assay with NEK10 it was 12%.
As for `Cn1cc(-c2[nH]c3cc(NC(=O)[C@H](N)C4CCCCC4)cc4c3c2C=NNC4=O)cn1`, the “%Inh” value is reported as 17% in the assay on MTOR; 12% in the assay on MUSK; 47% in the assay on MYLK2; 98.7% in the assay with MYLK4; 24% in the assay with MYLK; 5% with MYO3A. Besides, the “%Inh” value in the assay on MYO3B is recorded as 0%; in the assay with NDR1, 93.1%; in the assay on NDR2, 75%; with NEK10 it was 54%.
For `Cc1occc1-c1ncc(OC[C@@H](N)Cc2c[nH]c3ccccc23)cc1-c1ccc2[nH]nc(C)c2c1.O=C(O)C(F)(F)F` [GSK682037], the “%Inh” value in the assay on MTOR stood at 7%; with MUSK, 7%; in the assay with MYLK2 it was 21%; in the assay with MYLK4, 0%; with MYLK, 29%; in the assay with MYO3A, 75%. The “%Inh” value in the assay on MYO3B amounted to 38%; in the assay with NDR1 it was 30%; with NDR2, 0%; in the assay on NEK10, 4%.

Values taken from PMC5540273 (PLoS ONE, 2017).
